Assays:
Assay in all cases: DAPPL (digital affinity profiling via proximity ligation, sequencing); 10 mM Tris-HCl pH 7.5, 50 mM NaCl, 1 mM DTT, 4% glycerol, room temperature, 30 min; GST-TFs on glutathione beads, 16-mer random dsDNA library, 0.1% formaldehyde crosslink after washing; high values mean tight binding
GABPA = biological target: T1, GABPA (Homo sapiens, UniProt Q06546 1-454); conditions: protein: recombinant; tags: N-terminal GST; dsDNA, one strand shown
T1 sequence: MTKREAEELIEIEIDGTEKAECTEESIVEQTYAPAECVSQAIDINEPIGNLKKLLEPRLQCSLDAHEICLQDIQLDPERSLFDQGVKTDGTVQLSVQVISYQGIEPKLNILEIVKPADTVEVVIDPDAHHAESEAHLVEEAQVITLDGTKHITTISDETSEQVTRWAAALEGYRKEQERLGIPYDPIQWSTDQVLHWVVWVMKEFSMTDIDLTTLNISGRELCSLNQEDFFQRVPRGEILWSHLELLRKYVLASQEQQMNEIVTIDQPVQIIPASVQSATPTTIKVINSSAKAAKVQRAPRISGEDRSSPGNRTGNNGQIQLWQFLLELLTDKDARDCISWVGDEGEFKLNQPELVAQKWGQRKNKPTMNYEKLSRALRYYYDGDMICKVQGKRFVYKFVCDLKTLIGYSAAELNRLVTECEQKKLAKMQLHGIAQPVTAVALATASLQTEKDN
How it was run: (§1)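 Binding signal is each hexamer's read frequency for a factor divided by its frequency in the tag-only sample. The factors were GST-fused human transcription factors from yeast, captured on glutathione beads, DNA-barcoded and pooled with that sample. Pools were incubated with 200 nmole of a random double-stranded 16-mer DNA library in Tris/NaCl/DTT/glycerol buffer at room temperature for 30 min, then washed, crosslinked with 0.1% formaldehyde, proximity-ligated with BsaI/T4 ligase (1 h, 37 °C), PCR-amplified and sequenced on an Illumina NextSeq500.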

ELF1 = ELF1 (Homo sapiens, UniProt P32519 1-619); conditions: protein: recombinant; tags: N-terminal GST; dsDNA, one strand shown
ELF1, sequence (P32519 whole entry): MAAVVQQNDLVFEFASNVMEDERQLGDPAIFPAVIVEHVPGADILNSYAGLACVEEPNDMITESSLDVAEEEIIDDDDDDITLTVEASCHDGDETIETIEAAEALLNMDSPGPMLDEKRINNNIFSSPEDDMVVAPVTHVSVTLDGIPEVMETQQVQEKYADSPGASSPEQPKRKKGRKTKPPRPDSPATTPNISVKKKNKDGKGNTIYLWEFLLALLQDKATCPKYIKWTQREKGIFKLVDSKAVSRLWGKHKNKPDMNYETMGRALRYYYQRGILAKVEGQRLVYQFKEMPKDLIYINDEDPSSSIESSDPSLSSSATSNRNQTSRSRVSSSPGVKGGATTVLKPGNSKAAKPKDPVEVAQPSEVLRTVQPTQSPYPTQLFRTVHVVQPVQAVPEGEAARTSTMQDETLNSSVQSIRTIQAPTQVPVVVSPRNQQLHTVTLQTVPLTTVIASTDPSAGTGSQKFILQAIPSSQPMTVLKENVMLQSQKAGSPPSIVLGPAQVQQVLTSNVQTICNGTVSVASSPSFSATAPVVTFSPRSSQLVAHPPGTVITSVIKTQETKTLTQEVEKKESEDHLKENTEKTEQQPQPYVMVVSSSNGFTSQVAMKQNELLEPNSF
How it was run: as §1

SPIB = SPIB (Homo sapiens, UniProt Q01892 1-262); conditions: protein: recombinant; tags: N-terminal GST; dsDNA, one strand shown
SPIB, sequence (Q01892 whole entry): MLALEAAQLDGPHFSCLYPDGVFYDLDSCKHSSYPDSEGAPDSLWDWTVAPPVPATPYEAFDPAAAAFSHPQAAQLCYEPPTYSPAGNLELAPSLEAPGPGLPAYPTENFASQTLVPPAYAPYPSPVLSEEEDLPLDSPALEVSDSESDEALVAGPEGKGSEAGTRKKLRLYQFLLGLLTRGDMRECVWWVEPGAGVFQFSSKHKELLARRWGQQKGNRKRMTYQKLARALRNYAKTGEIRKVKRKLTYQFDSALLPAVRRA
How it was run: as §1

HSF1 = HSF1 (Homo sapiens, UniProt Q00613 1-529); conditions: protein: recombinant; tags: N-terminal GST; chain copies: 3; dsDNA, one strand shown
HSF1, sequence (Q00613 whole entry): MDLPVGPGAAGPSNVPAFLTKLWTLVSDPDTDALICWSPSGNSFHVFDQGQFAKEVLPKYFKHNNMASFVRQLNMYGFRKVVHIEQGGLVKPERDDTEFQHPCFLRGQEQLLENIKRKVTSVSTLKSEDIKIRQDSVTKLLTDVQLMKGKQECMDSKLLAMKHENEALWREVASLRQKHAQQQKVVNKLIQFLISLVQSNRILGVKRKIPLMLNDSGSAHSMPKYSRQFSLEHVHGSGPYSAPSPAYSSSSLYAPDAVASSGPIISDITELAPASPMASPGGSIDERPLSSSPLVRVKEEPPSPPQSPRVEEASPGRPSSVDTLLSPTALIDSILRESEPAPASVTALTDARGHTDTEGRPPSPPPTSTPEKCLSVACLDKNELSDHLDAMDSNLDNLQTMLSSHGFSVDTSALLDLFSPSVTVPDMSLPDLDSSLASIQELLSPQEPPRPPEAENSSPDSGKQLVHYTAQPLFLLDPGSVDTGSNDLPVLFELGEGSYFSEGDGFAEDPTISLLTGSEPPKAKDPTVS
How it was run: as §1

SPIC = biological target: T2, SPIC (Homo sapiens, UniProt Q8N5J4 1-248); conditions: protein: recombinant; tags: N-terminal GST; dsDNA, one strand shown
T2 sequence: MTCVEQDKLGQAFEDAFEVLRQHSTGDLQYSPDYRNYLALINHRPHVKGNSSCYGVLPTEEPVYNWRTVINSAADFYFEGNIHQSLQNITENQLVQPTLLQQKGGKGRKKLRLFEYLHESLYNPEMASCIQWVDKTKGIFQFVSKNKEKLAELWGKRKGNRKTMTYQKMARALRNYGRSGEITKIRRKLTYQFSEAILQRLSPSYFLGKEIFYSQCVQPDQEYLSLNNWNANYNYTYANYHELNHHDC
How it was run: as §1

ELF4 = ELF4 (Homo sapiens, UniProt Q99607 1-663); conditions: protein: recombinant; tags: N-terminal GST; dsDNA, one strand shown
ELF4, sequence (Q99607 whole entry): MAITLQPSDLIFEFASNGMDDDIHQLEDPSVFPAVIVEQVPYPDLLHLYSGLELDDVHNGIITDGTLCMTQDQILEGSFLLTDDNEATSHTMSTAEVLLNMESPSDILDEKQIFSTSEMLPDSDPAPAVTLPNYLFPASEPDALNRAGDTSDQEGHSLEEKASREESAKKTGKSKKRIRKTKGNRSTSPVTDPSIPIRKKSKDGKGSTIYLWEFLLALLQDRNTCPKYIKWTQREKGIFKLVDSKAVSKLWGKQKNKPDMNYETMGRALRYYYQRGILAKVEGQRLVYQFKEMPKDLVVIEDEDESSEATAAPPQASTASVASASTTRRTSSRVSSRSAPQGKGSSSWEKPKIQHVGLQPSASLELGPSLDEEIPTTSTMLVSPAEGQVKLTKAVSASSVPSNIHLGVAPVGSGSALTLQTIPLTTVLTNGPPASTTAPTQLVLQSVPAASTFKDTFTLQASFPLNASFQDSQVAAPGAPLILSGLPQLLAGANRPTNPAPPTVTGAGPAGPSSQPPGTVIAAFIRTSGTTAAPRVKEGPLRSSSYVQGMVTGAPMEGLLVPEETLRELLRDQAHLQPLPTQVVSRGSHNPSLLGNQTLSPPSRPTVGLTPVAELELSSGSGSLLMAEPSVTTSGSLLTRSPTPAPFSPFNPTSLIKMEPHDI
How it was run: as §1

ELF3 = biological target: T3, ELF3 (Homo sapiens, UniProt P78545 1-371); conditions: protein: recombinant; tags: N-terminal GST; dsDNA, one strand shown
T3 sequence: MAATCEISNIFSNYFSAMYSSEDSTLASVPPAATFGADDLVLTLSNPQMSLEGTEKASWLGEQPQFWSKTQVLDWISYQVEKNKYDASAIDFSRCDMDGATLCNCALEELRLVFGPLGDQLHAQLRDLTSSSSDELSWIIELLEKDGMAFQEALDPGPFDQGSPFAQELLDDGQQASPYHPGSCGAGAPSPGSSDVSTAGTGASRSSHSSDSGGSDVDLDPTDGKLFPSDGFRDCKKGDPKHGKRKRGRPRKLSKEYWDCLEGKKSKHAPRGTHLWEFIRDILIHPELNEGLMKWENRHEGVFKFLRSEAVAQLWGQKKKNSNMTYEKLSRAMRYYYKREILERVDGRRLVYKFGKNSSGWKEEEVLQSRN
How it was run: as §1

CRX = CRX (Homo sapiens, UniProt O43186 1-299); conditions: protein: recombinant; tags: N-terminal GST; dsDNA, one strand shown
CRX, sequence (O43186 whole entry): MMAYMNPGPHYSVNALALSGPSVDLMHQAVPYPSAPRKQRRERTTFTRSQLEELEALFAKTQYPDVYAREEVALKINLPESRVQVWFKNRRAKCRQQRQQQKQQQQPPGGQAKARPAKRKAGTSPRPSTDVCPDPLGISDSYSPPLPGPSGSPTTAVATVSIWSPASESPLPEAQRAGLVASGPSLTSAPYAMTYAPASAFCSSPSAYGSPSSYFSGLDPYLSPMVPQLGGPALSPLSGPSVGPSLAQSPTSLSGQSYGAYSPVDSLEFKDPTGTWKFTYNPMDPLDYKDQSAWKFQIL
How it was run: as §1

ERF = biological target: T4, ERF (Homo sapiens, UniProt P50548 1-548); conditions: protein: recombinant; tags: N-terminal GST; dsDNA, one strand shown
T4 sequence: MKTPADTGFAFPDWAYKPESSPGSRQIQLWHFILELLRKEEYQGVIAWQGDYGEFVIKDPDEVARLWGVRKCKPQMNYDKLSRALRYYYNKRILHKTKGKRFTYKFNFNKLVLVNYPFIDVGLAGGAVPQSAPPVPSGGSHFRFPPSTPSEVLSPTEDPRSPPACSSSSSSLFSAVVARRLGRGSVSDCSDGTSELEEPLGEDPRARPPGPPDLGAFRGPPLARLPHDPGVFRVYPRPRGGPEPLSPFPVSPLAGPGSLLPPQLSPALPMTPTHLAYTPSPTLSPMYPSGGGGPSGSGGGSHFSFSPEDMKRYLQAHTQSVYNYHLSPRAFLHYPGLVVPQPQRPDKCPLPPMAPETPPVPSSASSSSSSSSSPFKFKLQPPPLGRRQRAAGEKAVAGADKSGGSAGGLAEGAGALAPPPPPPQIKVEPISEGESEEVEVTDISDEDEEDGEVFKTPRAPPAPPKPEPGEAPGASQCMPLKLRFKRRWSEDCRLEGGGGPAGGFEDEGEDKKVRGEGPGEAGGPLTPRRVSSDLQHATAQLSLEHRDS
How it was run: as §1

ETV3L = biological target: T5, ETV3L (Homo sapiens, UniProt Q6ZN32 1-361); conditions: protein: recombinant; tags: N-terminal GST; dsDNA, one strand shown
T5 sequence: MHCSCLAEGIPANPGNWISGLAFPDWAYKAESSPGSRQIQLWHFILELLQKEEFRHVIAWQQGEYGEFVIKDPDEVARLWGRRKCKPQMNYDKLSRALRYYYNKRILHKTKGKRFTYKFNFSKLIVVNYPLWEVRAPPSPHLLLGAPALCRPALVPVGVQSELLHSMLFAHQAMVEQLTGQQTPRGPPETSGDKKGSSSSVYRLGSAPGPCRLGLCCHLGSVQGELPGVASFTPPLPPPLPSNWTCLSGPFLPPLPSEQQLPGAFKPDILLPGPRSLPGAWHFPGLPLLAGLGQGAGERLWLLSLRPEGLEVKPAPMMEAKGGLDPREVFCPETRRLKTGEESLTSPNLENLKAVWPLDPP
How it was run: as §1

ETS2 = biological target: T6, ETS2 (Homo sapiens, UniProt P15036 1-469); conditions: protein: recombinant; tags: N-terminal GST; dsDNA, one strand shown
T6 sequence: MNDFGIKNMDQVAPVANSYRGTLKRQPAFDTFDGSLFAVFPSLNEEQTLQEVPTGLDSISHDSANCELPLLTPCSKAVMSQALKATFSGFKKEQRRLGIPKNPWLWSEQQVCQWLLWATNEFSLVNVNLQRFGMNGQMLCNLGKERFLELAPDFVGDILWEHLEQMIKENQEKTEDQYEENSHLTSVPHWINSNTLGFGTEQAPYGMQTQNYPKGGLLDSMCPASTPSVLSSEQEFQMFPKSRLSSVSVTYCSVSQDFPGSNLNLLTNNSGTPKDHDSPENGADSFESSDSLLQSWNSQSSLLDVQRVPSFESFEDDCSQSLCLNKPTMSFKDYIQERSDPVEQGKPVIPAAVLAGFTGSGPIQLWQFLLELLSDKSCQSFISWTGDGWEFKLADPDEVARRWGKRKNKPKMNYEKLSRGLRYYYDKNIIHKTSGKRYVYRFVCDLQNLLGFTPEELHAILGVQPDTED
How it was run: as §1

SPDEF = biological target: T7, SPDEF (Homo sapiens, UniProt O95238 1-335); conditions: protein: recombinant; tags: N-terminal GST; dsDNA, one strand shown
T7 sequence: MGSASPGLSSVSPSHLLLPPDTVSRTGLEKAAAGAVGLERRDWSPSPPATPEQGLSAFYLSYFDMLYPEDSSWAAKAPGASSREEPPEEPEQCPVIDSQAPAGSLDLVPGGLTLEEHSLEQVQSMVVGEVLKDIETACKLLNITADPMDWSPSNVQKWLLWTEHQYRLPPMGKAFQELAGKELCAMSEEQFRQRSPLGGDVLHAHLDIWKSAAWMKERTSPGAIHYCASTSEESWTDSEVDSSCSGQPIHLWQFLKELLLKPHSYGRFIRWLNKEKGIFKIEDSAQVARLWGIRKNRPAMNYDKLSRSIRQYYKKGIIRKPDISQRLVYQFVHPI
How it was run: as §1

ETV7 = biological target: T8, ETV7 (Homo sapiens, UniProt Q9Y603 1-341); conditions: protein: recombinant; tags: N-terminal GST; dsDNA, one strand shown
T8 sequence: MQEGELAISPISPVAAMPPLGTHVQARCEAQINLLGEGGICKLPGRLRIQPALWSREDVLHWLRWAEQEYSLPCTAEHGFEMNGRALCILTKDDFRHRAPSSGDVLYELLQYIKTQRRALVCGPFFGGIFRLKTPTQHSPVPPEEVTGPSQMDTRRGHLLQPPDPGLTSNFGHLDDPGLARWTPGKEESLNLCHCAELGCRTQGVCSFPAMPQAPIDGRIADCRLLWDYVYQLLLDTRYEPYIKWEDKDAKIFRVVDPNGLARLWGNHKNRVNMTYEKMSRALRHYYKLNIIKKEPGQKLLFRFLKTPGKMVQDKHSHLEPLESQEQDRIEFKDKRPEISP
How it was run: as §1

ETV3 = biological target: T9, ETV3 (Homo sapiens, UniProt P41162-2 1-143); conditions: protein: recombinant; tags: N-terminal GST; dsDNA, one strand shown
T9 sequence: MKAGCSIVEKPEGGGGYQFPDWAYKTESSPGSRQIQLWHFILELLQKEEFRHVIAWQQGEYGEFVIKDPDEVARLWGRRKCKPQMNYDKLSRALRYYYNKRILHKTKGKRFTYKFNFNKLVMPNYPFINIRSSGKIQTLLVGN
How it was run: as §1

ETV6 = ETV6 (Homo sapiens, UniProt P41212 1-452); conditions: protein: recombinant; tags: N-terminal GST; dsDNA, one strand shown
ETV6, sequence (P41212 whole entry): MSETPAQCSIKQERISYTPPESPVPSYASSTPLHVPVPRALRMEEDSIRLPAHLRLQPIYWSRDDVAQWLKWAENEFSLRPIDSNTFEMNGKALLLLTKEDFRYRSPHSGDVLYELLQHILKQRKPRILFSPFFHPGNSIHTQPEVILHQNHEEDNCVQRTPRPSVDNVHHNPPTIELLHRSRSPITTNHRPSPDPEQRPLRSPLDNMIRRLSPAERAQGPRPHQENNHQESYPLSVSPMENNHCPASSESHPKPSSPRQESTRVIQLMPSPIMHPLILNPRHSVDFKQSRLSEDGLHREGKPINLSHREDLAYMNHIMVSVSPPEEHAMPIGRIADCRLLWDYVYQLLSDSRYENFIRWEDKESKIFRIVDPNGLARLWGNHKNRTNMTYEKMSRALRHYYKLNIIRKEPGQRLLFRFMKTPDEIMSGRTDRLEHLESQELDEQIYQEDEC
How it was run: as §1

GCTTAA was tested, and the binding signal (GABPA) was 1.14 fold enrichment (6-mer frequency, TF over GST control), the binding signal (ELF1) was 1.11 fold enrichment (6-mer frequency, TF over GST control) and the binding signal (SPIB) was 1.09 fold enrichment (6-mer frequency, TF over GST control). For the same sequence, the binding signal (HSF1) was 1.86 fold enrichment (6-mer frequency, TF over GST control), the binding signal (SPIC) was 1 fold enrichment (6-mer frequency, TF over GST control) and the binding signal (ELF4) was 1.02 fold enrichment (6-mer frequency, TF over GST control). For the same sequence, the binding signal (ELF3) was 1.02 fold enrichment (6-mer frequency, TF over GST control), the binding signal (CRX) was 3.04 fold enrichment (6-mer frequency, TF over GST control) and the binding signal (ERF) was 1.03 fold enrichment (6-mer frequency, TF over GST control). The binding signal (ETV3L) was 1.05 fold enrichment (6-mer frequency, TF over GST control), the binding signal (ETS2) was 1.08 fold enrichment (6-mer frequency, TF over GST control) and the binding signal (SPDEF) was 1.06 fold enrichment (6-mer frequency, TF over GST control). For the same sequence, the binding signal (ETV7) was 1.06 fold enrichment (6-mer frequency, TF over GST control), the binding signal (ETV3) was 1.13 fold enrichment (6-mer frequency, TF over GST control) and the binding signal (ETV6) was 1.05 fold enrichment (6-mer frequency, TF over GST control).

Reference: PMC7862700, “An all-to-all approach to the identification of sequence-specific readers for epigenetic DNA modifications on cytosine”
